This passage reports growth inhibition results from the supplement of paper PMC5641865, “A screen for kinase inhibitors identifies antimicrobial imidazopyridine aminofurazans as specific inhibitors of the Listeria monocytogenes PASTA kinase PrkA” (The Journal of Biological Chemistry, 2017).

± gives the standard deviation of the averaged measurements.
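Also: End-point A600 read in BHI broth at 37 °C with 2% DMSO, inhibition computed as (1 − OD with compound plus ceftriaxone ÷ OD with ceftriaxone only) × 100.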

This test concerns Listeria monocytogenes 10403S. Put plainly: growth inhibition relative to ceftriaxone-alone control; higher = stronger potentiation of ceftriaxone growth inhibition. The note with it: 10 µM; ceftriaxone 1 ug/ml; 12 h.
`CC(C)(C)c1cc(C=C(C#N)C#N)cc(Br)c1O`: the growth inhibition amounted to 103 ± 6.1%. Under `CCN1CCN(C(=O)Cc2ccc(Nc3ncc(F)c(Nc4ccc(C(=O)Nc5ccccc5Cl)cc4)n3)cc2)CC1` [Aurora A Inhibitor I] stands 7.11 ± 13%; under `COC[C@H]1OC(=O)c2coc3c2[C@@]1(C)C1=C(C3=O)[C@@H]2CCC(=O)[C@@]2(C)C[C@H]1OC(C)=O` [Wortmannin], 2.26 ± 1.5%; under `Cc1ccccc1-n1c(Cn2ncc3c(N)ncnc32)nc2cccc(C)c2c1=O`, 15.4 ± 13%. Under `Cc1ccccc1-n1c(Cn2cnc3c(N)ncnc32)nc2cccc(C)c2c1=O` stands -7.86 ± 4.1%; under `Cn1cc(C2=C(c3cn(C4CCN(Cc5ccccn5)CC4)c4ccccc34)C(=O)NC2=O)c2ccccc21`, 40.6 ± 17%; under `CNC(=O)Oc1cc(C)c(/C=C/c2cncc(C(=O)NC)c2)c(C)c1`, 3.06 ± 7%.

With `O=c1[nH]c2ccc(Cl)cc2c(N[C@@H]2CN3CCC2CC3)c1-c1nc2ccccc2[nH]1`, the growth inhibition was determined as 96.1 ± 3.4%.

With `CN[C@@H]1C[C@H]2O[C@@](C)([C@@H]1OC)n1c3ccccc3c3c4c(c5c6ccccc6n2c5c31)C(=O)NC4` [Staurosporine], the growth inhibition came out at 102 ± 5%.
